Source: PubChem (National Center for Advancing Translational Sciences (NCATS))
HEK293 viab – reduces viability of HEK-293 SNCA reporter cells; AID 1671193; HEK-293-SNCA-luc viability, GF-AFC fluorescence, 24 h; 150,000 compounds, 0.12% hits; Potency, µM (titrated, usually from 57.1 µM), for inactives: top-dose activity change, negative = cytotoxicity, most hits filed as cytotoxic;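 further: potency means the concentration at half of the fitted maximal effect; 0% = DMSO-treated cells and -100% = medium-only wells without cells; nearly all actives have a fitted effect of over 30% in size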
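Cytotoxicity counterscreen: after 24 h compound treatment of genome-edited SNCA-luciferase HEK-293 cells, live-cell protease substrate GF-AFC read by fluorescence after 30 min; activity scaled between DMSO (0%) and medium-only (-100%), curves Hill-fitted.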
SNCA expr inh – SNCA gene expression inhibition. 140,000 compounds, 0.17% hits. AID 1671194. HEK-293 SNCA-luciferase knock-in, luminescence, 24 h. Potency, µM (highest dose often 57.2 µM), without a hit: top-dose activity change, negative = inhibition, usual class: inhibitors;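 further: potency means the concentration at half of the fitted maximal effect; plate controls were DMSO cells for no effect and cell-free wells for full effect; nearly all actives have a fitted effect of over 45% in size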
IP6K1 inh – inhibitors of human IP6K1; Q92551; IP6K1 kinase, ADP-Glo luminescence, 2 h; active compounds read low; activity change, % (series mostly up to about 58 µM); 140,000 compounds, 0.81% hits; in the data active means activity change below about -25%; further: on the % scale 0 is the no-effect control and ±100 the full control effect
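ADP-Glo luminescence measures ADP made by human IP6K1 during a 2 h RT reaction with ATP/IP6 (mix at 1.3 mM/130 uM); top library doses 57.5 and 19.1 uM final.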
KDM5B inhibitor – blocks human KDM5B histone demethylase activity | AID 1347165 | KDM5B demethylase, FDH-coupled NADH fluorescence (FDH is formaldehyde dehydrogenase) | Potency, µM (highest dose often 57.7 µM), actives largely listed as inhibitors | Q9UGL1 | 220,000 compounds, 2.6% hits; further: potency means the concentration at half of the fitted maximal effect; 0% is about no effect; nearly all actives have a fitted effect of over 70% in size
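Measured: NADH fluorescence change, 30 min, RT. System: KDM5BΔAP 200 nM final, H3K4me3 peptide, α-KG, Fe(II), ascorbate, NAD⁺ plus FDH, pH 7.5 HEPES. Compounds: titrated, 10 min pre-incubation with enzyme.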
* marks the source's active call; other numbers are inactive results; i = inactive; ? = inconclusive; · = no result shown; ! = not active in a repeat; [ ] = another dose, or the depositor's remark. Compounds with a hit are over-represented: about 3% of the library has one in this group of screens. Unless noted, the call rests on the fitted dose curve; in most records, active means well fitted curve in the direction sought with a large enough effect; inconclusive means small, poorly fitted or top-dose-only effect, or another doubt; inactive means no such curve, though single readings can be large; an effect the other way counts as inactive or inconclusive.

SMILES	HEK293 viab	SNCA expr inh	IP6K1 inh	KDM5B inhibitor
Cn1c(C(=O)NC2CCN(Cc3ccccc3)CC2)cc2c1CCN(Cc1ccccc1)C2	-2.2%	-28.6%	-7.8	20µM*
COc1ccc(CCNC(=O)Cn2ccn3nc(-c4ccccc4)c(CO)c3c2=O)cc1OC	-7.1%	41.9%	9.2	?
COc1ccc(CNC(=O)Cn2nc(C)c3sc(-c4ccccc4)nc3c2=O)cc1	2.9%	24.6%	3.6	?
CC(=O)N1CCCN(c2ccc3nnc(-c4ccccc4)n3n2)CC1	·	·	5.6	·
CS(=O)(=O)c1ccc(OC[C@H]2C[C@@H](NC(=O)C3CCOCC3)[C@H](O)[C@@H]2O)cc1	-4.3%[87.6 µM]	-18.8%[87.6 µM]	17.2	31.6µM*
COc1ccc(CCN2C(=O)O[C@@H]3CN(c4nc(C)cc(C)n4)C[C@@H]32)cc1	-9.6%	-7.0%	21.0	17.8µM*
Cc1ccccc1C(=O)N1CCc2nc3cc[nH]n3c(=O)c2C1	-3.1%	-5.6%	3.9	28.2µM*
CC1=C[C@@H](CNC(=O)c2ccccc2)[C@H](C(C)C)C[C@H]1CC(=O)N1CCN(C)CC1	-9.2%[87.6 µM]	-1.2%[87.6 µM]	-12.7	i
CN1CC2(CCCN(CC3CC3)C2)c2cc(C(=O)NCCOc3ccccc3)ccc21 (stereo not drawn)	4.2%[87.6 µM]	-29.3%[87.6 µM]	-2.8	35.5µM*
CC(C)CN(C)C(=O)c1cc(-c2cnn(C(C)C)c2)nc2ccc(F)cc12	-13.4%	6.7%	6.8	?
O=C(c1ccncc1)N1CCc2nc3cc(-c4ccccc4Cl)[nH]n3c(=O)c2C1	-7.2%	7.94µM*	4.8	15.8µM*
O=C(Nc1ccccc1)c1oc2ccccc2c1NC(=O)c1nn(-c2cccc(Cl)c2)ccc1=O	·	·	·	i
O=C(Nc1ccccc1)Nc1ccc(NC(=O)c2cc[n+]([O-])cc2)cc1	·	·	·	i
COc1ccc(CN[C@H]2C[C@H]3C(=O)NC[C@@H](CCC(=O)NCc4ccccc4)N3C2)cc1	-2.3%	26.8%	3.6	35.5µM*
COc1ccccc1CNC(=O)c1cc2c(N3CCSCC3)nc(C)cn2n1	6.0%	-22.6%	0.0	7.08µM*
COc1ccc(-c2cc3c(=O)n(CCNC(=O)c4ccc(OC)nc4)ccn3n2)cc1	-10.4%	32.8%	0.3	11.2µM*
N#Cc1ccccc1-c1ccc(-c2cn(Cc3nnc4ccccn34)nn2)o1	3.8%	-20.9%	-6.2	28.2µM*
O=C(NC1CCN(c2cc(-c3cccs3)[nH]n2)C1)c1cccs1 (stereo not drawn)	1.4%	-22.2%	8.4	?
Cn1cc(CNc2ccc(-c3nc(CCCc4ccccc4)no3)cn2)cn1	2.2%	114.9%	10.4	31.6µM*
CCCc1noc(-c2ccn3c(CNC(=O)CCC4CCCC4)nnc3c2)n1	-0.3%	-1.7%	15.6	3.55µM*
O=C1CCC2(CCCN(c3ncc(Cl)cc3F)C2)CN1Cc1cccnc1 (stereo not drawn)	10.7%	-3.7%	1.1	28.2µM*
O=C(C[C@@H]1CCNC[C@@H]1Cc1cc(-c2ccccc2)on1)N1CCc2ccccc2C1	-12.4%[87.6 µM]	-1.7%[87.6 µM]	-12.6	?
COc1ccccc1C(=O)N[C@@H]1CN(c2ccccn2)C[C@H]1CN(C)C	-2.7%	16.0%	-4.1	28.2µM*
c1cnc2[nH]cc(-c3nc4ccncc4[nH]3)c2c1	-3.8%[87.6 µM]	15.9%[87.6 µM]	4.7	35.5µM*!
O=C(c1cc2n(n1)CC(c1ccc3c(c1)OCO3)OC2)N1CCCC1 (stereo not drawn)	?	158.0%	-15.4	28.2µM*
SMILES	HEK293 viab	SNCA expr inh	IP6K1 inh	KDM5B inhibitor
CCNC(=O)NC(=O)CSc1nc2ccccc2c(=O)n1-c1ccc(F)cc1F	·	·	·	i
Cc1nc(-c2ccccc2)sc1C(=O)N1CCN(Cc2ccc(C#N)cc2)CC1	·	·	·	i
O=C(NCC1CCCO1)c1cc2c(=O)[nH]c(-c3ccccc3)cn2n1 (stereo not drawn)	-12.5%	-11.8%	-21.6	22.4µM*
O=C1N(Cc2ccc(Cl)cc2)CCCN1c1cccc(C(=O)N2CCc3ccccc32)c1	·	·	·	i
COc1ccc(-c2ccc3nnc(CNC(=O)c4ccc(C)c(C)c4)n3n2)cc1	4.1%	-10.2%	15.0	25.1µM*
COc1ccccc1-c1ccc2c(C(=O)N3CCC(Cc4ccccc4)CC3)nn(C)c2n1	-4.5%	-16.9%	-3.0	·
NCCCN1C(=O)CC[C@H]2CN(C(=O)c3cnn4ccccc34)CC[C@H]21	-16.4%	?	9.2	22.4µM*
N#Cc1ccc(NCc2c(F)cccc2Cl)cc1	·	·	·	i
CCCCc1ccc(NC(=O)Cn2ccn3nc(-c4ccccc4)c(CO)c3c2=O)cc1	7.1%	-29.6%	10.2	25.1µM*
COc1ccc(CN2CCC[C@H]2c2nc(-c3ccc(N4CCC(C(N)=O)CC4)nc3)no2)c(O)c1	4.2%	3.0%	12.2	i
CC(=O)Nc1ccc(NC(=O)c2cc(-c3ccncc3)cn2Cc2ccccc2C)cc1	-18.0%	29.6%	-10.5	?
COc1ccccc1-c1ccnc(N[C@H]2CO[C@H]3[C@@H]2OC[C@@H]3NS(C)(=O)=O)n1	-5.3%[87.6 µM]	0.0%[87.6 µM]	-8.7	35.5µM*
COc1ccc2cc(C3CN(CCC(=O)NC(C)(C)C)CCO3)ccc2c1 (stereo not drawn)	1.7%	120.3%	21.6	?
COc1cc(-c2onc(C)c2C(=O)NCCCSC)cc(OC)c1OC	5.9%	-15.9%	-7.9	31.6µM*
Cc1nc(N2CCCC2)c2c(C(=O)NCc3ccco3)c(C)oc2n1	·	·	·	i
Cc1ccc(-c2ccc3nnc(CNC(=O)Cc4cccc(F)c4)n3n2)cc1	0.8%	?	-8.7	?
CNC(=O)NC(=O)Cn1c(=O)c2c(ncn2CCC(C)C)n(Cc2ccccc2)c1=O	·	·	·	i
COCCNC(=O)c1ccc2c(c1)N(C)C(CC(=O)N1CCC(N)CC1)CO2 (stereo not drawn)	7.1%	-14.8%	13.0	28.2µM*
CCCNC(=O)CC(c1ccccc1OC)c1c[nH]c2c(CC)cccc12 (stereo not drawn)	0.7%	-9.3%	-9.5	31.6µM*
COc1cc(=O)n(-c2ccccc2C)nc1C(=O)NCc1ccc(Cl)cc1	·	·	·	i
CN(C)c1cccc(C(=O)NC2CCN(c3cc(-c4ccc(Cl)cc4)[nH]n3)CC2)c1	-4.7%	177.5%	15.6	31.6µM*
CCn1cnc2c1c(=O)n(CC(=O)Nc1ccc(OC)c(OC)c1)c(=O)n2Cc1ccccc1	·	·	·	i
O=C(NCc1ccc(F)cc1)c1nc(-c2ccc(Cl)cc2)c2ccccn12	5.4%	7.1%	10.5	25.1µM*
COc1cccc(CN(C)CC(=O)Nc2cc(C)nn2-c2cc(C)ccc2C)c1	·	·	·	i
Cc1ccc(-c2cc(C(=O)N3CCC(Cc4nncn4C(C)C)CC3)c3ccccc3n2)cc1C	-29.1%	?	8.0	28.2µM*
SMILES	HEK293 viab	SNCA expr inh	IP6K1 inh	KDM5B inhibitor
COc1ccc(-c2ccnc(N[C@H]3CO[C@H]4[C@@H]3OC[C@@H]4NC(=O)Nc3cccc(C#N)c3)n2)cc1	-6.1%	?	-2.8	25.1µM*
c1cncc(CN2CCC[C@H]2c2nc(-c3ccnc(N4CCCC4)c3)no2)c1	0.7%[87.6 µM]	13.1%[87.6 µM]	9.5	35.5µM*
CC(=O)N1Cc2ccccc2OC2(CCN(C(=O)c3ccnc(N)c3)CC2)C1	0.6%	?	-6.1	79.4µM*
Cc1ccc(C(=O)OCC(=O)c2ccco2)s1	·	·	·	i
COc1ccc(-c2ncc3c(n2)OCCN(Cc2ccccc2)C3=O)cc1	-8.5%[87.6 µM]	85.3%[87.6 µM]	-12.9	i
COc1cccc(NC(=O)c2ccc3c(c2)NC(C)(COCCN(C)C)CO3)c1 (stereo not drawn)	2.6%[87.6 µM]	12.7%[87.6 µM]	-4.6	?
O=C(NC1CC1)c1cc2cccnn2n1	4.4%[87.6 µM]	-10.5%[87.6 µM]	-1.4	31.6µM*
COc1ccc(-c2ccnc(N[C@H]3CO[C@H]4[C@@H]3OC[C@@H]4NC(=O)c3ccc(C)cc3)n2)cc1	3.6%	-17.4%	-14.5	?
